Source: PubChem BioAssay
HDAC3 inhib – HDAC3 deacetylase inhibitors, primary screen, biochemical, fluorescence, cell-free homogeneous; Histone deacetylase 3 (Homo sapiens), O15379; recombinant HDAC3, fluorogenic peptide/trypsin coupled; inhibition, % at 8.3 µM; 320,000 tested, 0.15% active; AID 2718, 2010; in the data active = inhibition above about 26%, passing the limit was not always enough; inconclusive = no clear call, values can overlap the other calls
CHT block – inhibitors of human choline transporter CHT. B-score at 10 µM. 310,000 tested, 0.86% active. High affinity choline transporter 1 (Homo sapiens), Q9GZV3. AID 488975, 2010. CHT-expressing cells, membrane potential dye, choline response; hits give low values;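 active = B-score over 3 SD under the library average, and starting fluorescence ratio not unusually high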;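 also: choline stimulus applied at its EC90 after an EC20 pre-addition; B-score computed on integrated fluorescence ratio after choline addition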
Target sequence (Q9GZV3 whole entry, looked up): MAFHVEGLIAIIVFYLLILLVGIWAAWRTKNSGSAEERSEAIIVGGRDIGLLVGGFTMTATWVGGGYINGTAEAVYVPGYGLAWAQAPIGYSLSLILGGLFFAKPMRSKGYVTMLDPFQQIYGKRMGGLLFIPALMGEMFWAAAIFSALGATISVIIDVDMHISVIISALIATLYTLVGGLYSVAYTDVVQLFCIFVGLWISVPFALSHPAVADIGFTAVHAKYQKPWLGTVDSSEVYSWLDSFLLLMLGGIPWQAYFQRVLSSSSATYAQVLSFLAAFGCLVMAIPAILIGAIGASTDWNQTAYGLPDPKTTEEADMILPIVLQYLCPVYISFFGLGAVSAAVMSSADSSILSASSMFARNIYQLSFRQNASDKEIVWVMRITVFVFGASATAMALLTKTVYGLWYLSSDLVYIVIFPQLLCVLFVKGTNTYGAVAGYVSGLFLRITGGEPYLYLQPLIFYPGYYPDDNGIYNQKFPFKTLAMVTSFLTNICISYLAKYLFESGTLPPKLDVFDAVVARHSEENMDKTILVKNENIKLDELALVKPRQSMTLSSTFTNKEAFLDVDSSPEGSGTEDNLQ
CHT allo act – CHT positive allosteric modulators, primary screen, cell-based, membrane potential dye, choline EC20. CHT-expressing cells; hits give high values; LV-AA mutant CHT in HEK293 cells. 310,000 tested, 0.49% active. High affinity choline transporter 1 (Homo sapiens), Q9GZV3. AID 488977, 2010. B-score at 10 µM;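 active = initial fluorescence not abnormally high and integrated response B-score, plate-corrected, over 3 SD above library mean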
TMEM16A inh – TMEM16A chloride channel inhibitors, primary screen, cell-based, HTS | Anoctamin-1 (Mus musculus), Q8BHY3 | HEK293 TMEM16A/YFP iodide influx fluorescence, ionomycin | normalized B-score (activity score, 25-100; higher = stronger inhibition) at 10 µM | 310,000 tested, 1.2% active | AID 588511, 2011;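 active = ratio plate-corrected score three or more library SD toward inhibition, starting fluorescence score within five deviations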;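 also: score derived from kinetic fluorescence span divided by baseline fluorescence per well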
PHOSPHO1 inh – PubChem AID 1565 | recombinant PHOSPHO1, absorbance phosphatase assay | inhibition, % at 13.3 µM | 290,000 tested, 1.1% active | Phosphoethanolamine/phosphocholine phosphatase (Homo sapiens), Q8TCT1; in the data active = inhibition above about 60%
TMEM16A act – TMEM16A chloride channel activators or potentiators, primary screen, cell-based, HTS. 340,000 tested, 0.3% active. AID 623877, 2012. B-score at 10 µM. Anoctamin-1 (Mus musculus), Q8BHY3. HEK293 TMEM16A/YFP-H148Q/I152L, iodide quench fluorescence; hits give low values;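 active = fluorescence-ratio B-score plate-corrected deviation score at least 3 library SD below zero, with starting fluorescence score within 5 deviations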;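 also: channel opened by trigger with iodide after compound preincubation; score built on the fluorescence ratio of max minus min over baseline; more negative score means more quench and so TMEM16A activation or potentiation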
An asterisk follows results filed as active; i = inactive; ? = inconclusive; · = no result shown. Shown are actives, neighbours in structure and some others; about 3.2% of the full set was active somewhere.

SMILES	HDAC3 inhib	CHT block	CHT allo act	TMEM16A inh	PHOSPHO1 inh	TMEM16A act
COc1ccnc(Oc2cccc(C(F)(F)F)c2)c1C(=O)N/C=N/OCc1ccccc1F	23	i	i	i	24	i
Cc1cc(C)nc(SCC(=O)Nc2ccc(S(=O)(=O)Nc3ncccn3)cc2)n1	-13	i	i	i	8	i
COc1ccc(OCc2nnc(SCC(N)=O)n2N)cc1	1	i	i	i	7	i
CCc1c(C)[nH]n(-c2ccc(Oc3ccccc3)c(S(=O)(=O)O)c2)c1=O	6	i	i	i	65*	i
COc1ccc(NC(=O)c2ccccc2SC)c(OC)c1	-2	i	i	i	0	-5.8*
Cc1cc2oc(=O)cc(Cn3ccnc3)c2cc1Cl	-1	i	i	i	·	i
Cc1nc2ccc(Br)cc2c2c1CC(CBr)O2 (stereo not drawn)	-2	i	i	i	19	i
Nc1ccc(Oc2ccc3c(c2)OCO3)cc1	4	i	i	i	61*	i
COc1ccccc1-c1nc(SCC(=O)O)n[nH]1	0	i	i	i	-1	i
Cc1ccc(COCC(CC(C)C)N2CCN(C(=O)c3cccc(C(F)(F)F)c3)CCC2=O)cc1 (stereo not drawn)	13	i	i	i	-9	-17*
COc1ccc(NC(=O)N2CCCCCC2)cc1OC	-2	i	i	i	36	i
S=C(S)N1CCCC1	-1	i	i	100*	·	i
CN(CC(=O)Nc1nc2ccccc2s1)S(=O)(=O)c1ccc(Br)cc1	-1	i	i	25*	12	i
COc1ccc(CNCCC(c2ccc(F)cc2)c2ccc(OC(C)C)cc2)cc1OC (stereo not drawn)	4	i	i	i	25	i
CCN(CC)S(=O)(=O)c1ccc2c(c1)[nH]c(=S)n2CC	1	i	i	i	-87	i
COc1ccccc1C1=NOC(Cn2c(NCCCO)nc3c2c(=O)n(C)c(=O)n3C)C1 (stereo not drawn)	2	i	i	i	32	i
CCN1CCN(c2c(Cl)cccc2NC(=O)c2cccs2)CC1	-6	i	i	i	20	i
O=[N+]([O-])c1cc([N+](=O)[O-])c(Oc2cccc3c2CCCC3)cc1NN1CCCCC1	·	·	·	·	·	i
COc1cccc(CNc2cc(CSc3ccc(Cl)cc3)nc(C)n2)c1	-2	i	i	100*	6	i
CCOC(=O)CCc1c(C)c2ccc(OCC)c(C)c2oc1=O	-5	i	i	i	3	·
CCn1c(COc2ccccc2C)nnc1SCC(=O)CC(=O)Nc1ccccc1	4	i	i	i	69*	·
Nc1c(S(=O)(=O)c2ccccc2)c2nc3ccccc3nc2n1CCN1CCOCC1	-12	i	i	i	-12	i
C=CC[C@@H](CC(=O)N[C@@H](CO)Cc1ccccc1)C(=O)N[C@H](COC(=O)[C@@H](CC=C)CC(=O)OC(C)(C)C)Cc1c[nH]c2ccccc12	37*	·	·	·	·	·
COc1ccc(-c2n(CC(=O)OC3CC(C)CCC3C(C)C)c3ccccc3[n+]2C)cc1 (stereo not drawn)	·	·	·	·	49	-6.1*
Cc1ccc(C)c(S(=O)(=O)N(C)C2(C)CCS(=O)(=O)C2)c1 (stereo not drawn)	0	i	i	i	·	i
SMILES	HDAC3 inhib	CHT block	CHT allo act	TMEM16A inh	PHOSPHO1 inh	TMEM16A act
CC(OC(=O)c1cc2sccc2n1C)C(=O)NCc1cccs1 (stereo not drawn)	?	i	i	i	-2	i
COc1ccc(NC(=O)C(C)N(C)Cc2ccc3ccccc3c2)cc1 (stereo not drawn)	1	i	i	i	-12	i
CCOc1ccc(OCC)c(NC(=O)c2ccc(CNc3c(N4CCCC4)c(=O)c3=O)cc2)c1	-1	i	i	i	30	i
COc1ccc(OC)c(C2CC(=O)N3CN(c4cccc(Cl)c4C)CSC3=C2C#N)c1 (stereo not drawn)	37*	i	i	i	93*	i
O=S(=O)(c1ccc(Cl)cc1)N1CCCC1c1nc(-c2cccc(Cl)c2)no1 (stereo not drawn)	3	i	i	i	18	i
O=C(Nc1ccccc1)Nc1ccc(Cl)c([N+](=O)[O-])c1	·	i	i	100*	18	i
CSC1=NC2(CCCCC2)C2=C(CCCC2)N1	-6	i	i	i	101*	i
CCN(CC)S(=O)(=O)c1cccc(NC(=O)Nc2cccc(C(F)(F)F)c2)c1	?	i	i	100*	8	i
COc1ccc2[nH]c(=O)c(CN(C3CCCCC3)C(c3nnnn3Cc3ccco3)C(C)C)cc2c1 (stereo not drawn)	9	i	i	100*	37	i
O=C(CCC1CCCCC1=O)c1ccccc1 (stereo not drawn)	-8	i	i	i	15	i
CCOC(=O)CN1NC2(CCCC(C)C2)NC1=S (stereo not drawn)	6	i	i	i	91*	i
O=C(CSC1CC(=O)N(c2ccc(C(=O)O)cc2)C1=O)Nc1ccc2ccccc2c1 (stereo not drawn)	2	i	i	i	28	i
CCCCn1c(-c2cc(Cl)ccc2OC)n[nH]c1=S	0	i	i	i	60*	i
CCN1C(N(C)CCc2c[nH]c3ccccc23)=N[C@@H](c2cccc(C(F)(F)F)c2)C(C(=O)OC)=C1C	-4	·	·	·	·	i
Oc1ccccc1-c1n[nH]c(=S)n1Cc1ccccc1	9	i	i	i	·	i
Cc1cccc(OCC(=O)Nc2ccc(C(=O)Nc3ccccc3C(=O)O)cc2)c1C	10	-5.6*	i	i	8	i
CCN(Cc1ccccc1)C(=O)CN1C(=O)COc2ccc(S(=O)(=O)NC3CCCC3)cc21	5	i	i	i	63*	i
CN(C(=O)c1ccc(N2CCCCC2)c([N+](=O)[O-])c1)C1(C)CCS(=O)(=O)C1 (stereo not drawn)	5	i	i	i	43	i
Cc1cc(OCC(=O)N(Cc2ccccc2)C2CCS(=O)(=O)C2)ccc1Cl (stereo not drawn)	2	i	i	i	42	i
CN(CC(=O)O)S(=O)(=O)c1ccc2c(c1)NC(=O)CC(=O)N2	1	i	i	i	20	i
